# Only some compounds are listed: those with a hit (about 19% of all), similar ones and a draw of the others.
# TDP1 cell CPT: DT40-hTDP1 cell growth loss with CPT. Potency, µM (series often up to 46.2 µM), inactives show top-dose activity change, negative = growth inhibition, usual class: inhibitors. AID 686979. chicken DT40 Tdp1-/-;hTDP1 cells + 20 nM CPT, ATP luminescence, 48 h. hit rate 12% among 420,000; also: potency is read from the fitted curve at half-maximal effect; nearly all actives have a fitted effect of over 55% in size
#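 Chicken DT40 Tdp1-/- cells complemented with human TDP1, 400 cells/well, exposed to compounds plus 20 nM camptothecin for at least 48 h at 37 C; viability read as ATP content by CellTiter-Glo luminescence.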
# HT1080 IDH1KD tx: toxicity to HT-1080 IDH1 knockdown cells (counter line); Potency, µM (highest dose often 46.1 µM), inactives show at the top dose activity, negative = toxicity, usual class: cytotoxic; HT-1080 IDH1 knockdown viability, ATP luminescence, 48 h; hit rate 2% among 360,000; AID 686971;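 also: potency is read from the fitted curve at half-maximal effect; 0% = DMSO wells and -100% = cell-free medium wells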
#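 Knockdown cells (IDH1KD HT-1080) received compounds 2 h after plating at 750 cells/well and were kept 48 h at 37 °C in 5% FBS RPMI. A CellTiter-Glo luminescence read gave % activity for curve fitting.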
# DT40 TDP1 no CPT: qHTS for Inhibitors of human tyrosyl-DNA phosphodiesterase 1 (TDP1): qHTS in cells in absence of CPT; DT40 Tdp1-/- hTDP1 cells, no CPT, ATP luminescence, 48 h; Potency, µM (doses to about 46.2 µM), for the others: at the top dose activity change, negative = growth inhibition, most hits filed as inhibitors; hit rate 15% among 420,000; AID 686978, 2013; also: potency is read from the fitted curve at half-maximal effect; nearly all actives have a fitted effect of over 55% in size
#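 DT40 Tdp1-/-;hTDP1 cells, no CPT (DMSO vehicle only), 400 cells/well; compounds pin-transferred; ≥48 hr, 37 °C; CellTiter-Glo 30 min RT dark, luminescence read.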
# HT1080-NT tox: kills 2HG-producing HT-1080-NT fibrosarcoma cells; HT-1080-NT fibrosarcoma viability, CellTiter-Glo ATP luminescence, 48 h; Potency, µM (series often up to 46.1 µM), for inactives: top-dose activity, negative = less viability, hits mostly cytotoxic; hit rate 1.6% among 360,000;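 also: NT is the 2HG producing partner of a matched IDH1 knockdown line; potency is read from the fitted curve at half-maximal effect; 0% = DMSO-treated cells and -100% = media-only wells without cells; nearly all actives have a fitted effect of over 55% in size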
#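 Compounds were tested in concentration-response format on HT-1080-NT cells for 48 hours at 37 degrees C. Cell viability came from CellTiter-Glo luminescence; curves were classified by r2, response magnitude and activity.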
# IL-1B inflam inh: inflammasome signaling inhibition, IL-1 beta readout | activity change, % at 57.5 µM | AID 743279 | hit rate 4.7% among 360,000 | THP-1 LPS/ATP IL-1B secretion, AlphaLISA, 16 h; active compounds read low; in the data active = activity change below about -50%; inconclusive = mostly about -30% to -49%
#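 THP-1 cells pretreated 1 hr with compounds (up to 57.5 uM final), then stimulated with LPS (250 ng/mL final) plus ATP (1.25 mM final); secreted IL-1B measured by AlphaLISA after 16 hr, decreased signal indicating inhibition.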
# * hit, by the source's call; u = inconclusive; x = no result shown; [ ] = remark or other dose. Unless noted, calls follow the shape of the dose curve; as a rule, active = well fitted curve in the direction sought with a large enough effect; inconclusive = small, poorly fitted or top-dose-only effect, or another doubt; inactive = no such curve, though single readings can be large; an effect the other way counts as inactive or inconclusive. Unless noted, % is scaled to controls: 0 for no effect and ±100 for the full control effect.
SMILES,TDP1 cell CPT,HT1080 IDH1KD tx,DT40 TDP1 no CPT,HT1080-NT tox,IL-1B inflam inh
COc1ccc(-c2nc3c4ccccc4ccn3c2CC2CCCCC2)cc1OC,u,u,23µM*,-27%,5
Cc1nc(N)nc(N)c1/C=C/C(C)(C)c1ccc(Cl)cc1,u,0.0082µM*,0.033µM*,0.029µM*,-106*
CC[C@H](C)[C@H]1CNC(=S)N1CC1CCN(CCCC2CCCC2)CC1,u,0%,u,-5%,-28
OC[C@@H]1CCCN1Cc1cn(-c2ccccc2)nc1-c1ccc2c(c1)OCO2,u,-4%,u,0%,u
CCc1cccc(N(C(=O)c2csnn2)C(C(=O)NC(C)(C)C)c2ccccn2)c1 (stereo not drawn),-3%,-9%,5%,11%,-56*
O=C(N/N=C/c1c[nH]c2ccccc12)c1cc(-c2ccccc2)n[nH]1,0%,u,-9%,u,-66*
CC(=O)c1ccc(Nc2nc(C(N)Cc3ccc(N)cc3)cs2)cc1 (stereo not drawn),u,0%,u,-7%,-12
Cc1cc2nnc(SCc3ccccc3)n2c(N)n1,-13%,12%,1%,6%,-15
O=C(O)c1c2c(nc3ccccc13)-c1ccccc1CC2,-4%,-6%,-9%,-12%,15
COc1ccc(C(=O)NC(=S)NNC(=O)c2ccc(C)cc2)cc1,u,u,u,u,32
CC1CCCN(C(=O)c2sc3cc([N+](=O)[O-])ccc3c2Cl)C1 (stereo not drawn),26µM*,-18%,16µM*,-17%,-18
Fc1ccc(/C=N/NC(=S)Nc2cccnc2)cc1F,u,15%,u,7%,-8
CC(=O)Oc1ccc(Cl)cc1/C=C/c1ccc2ccccc2n1,u,u,29µM*,u,-2
Cc1ccc(C(=O)N/C(=C\c2ccc(-c3ccc([N+](=O)[O-])cc3)o2)C(=O)NC2CCS(=O)(=O)C2)cc1 (stereo not drawn),21µM*,-12%,u,-1%,-18
O=C(CCCCC(=O)Sc1ccccc1)Sc1ccccc1,u,-8%,u,-1%,-96*
CC(C)COc1ccc(-c2nn(-c3ccccc3)cc2CO)cc1,21µM*,-8%,u,-2%,-11
COc1ccc(N2CCN(C(=O)COc3ccc4c(C)cc(=O)oc4c3C)CC2)cc1,-4%,2%,2%,0%,34
CCOC(=O)C(=O)N(C)c1c(CC)nc2c(OCc3ccccc3C)cccn12,-24%,8%,-22%,14%,9
Cc1oc(-c2ccc(Cl)cc2)nc1CN1CCC(C(=O)N2CCc3ccccc3C2)CC1,23µM*,-1%,18µM*,1%,-10
COCCNC(=O)/C(C#N)=C/c1ccccc1Br,15µM*,2%,16µM*,0%,u
Cc1cccc(N2CCN(C(C(=O)NCc3ccccc3)c3ccc(C(F)(F)F)cc3)CC2)c1C (stereo not drawn),u,9%,u,11%,8
Cc1cc(Cl)ccc1OCC(=O)NCCOc1nc(N2CCOCC2)nc(N2CCOCC2)n1,u,12%,21µM*,3%,14
CSc1nnc(CSCc2ccc(Cl)cc2Cl)n1-c1ccccc1,u,u,20µM*,0%,-16
Cc1nn(C)c(C)c1/C=C(/C(=O)C(C)(C)C)n1cncn1,u,u,23µM*,-13%,-57*
COc1cc(C(=O)NC2CCN(C)CC2)ccc1Nc1ncc2c(n1)N(Cc1ccccc1)CCC(=O)N2C,3.7µM*,u,5.2µM*,21µM*,55
SMILES,TDP1 cell CPT,HT1080 IDH1KD tx,DT40 TDP1 no CPT,HT1080-NT tox,IL-1B inflam inh
O=C(N/N=C/c1c[nH]c2ccccc12)C1COc2ccccc2O1 (stereo not drawn),10µM*,5.8µM*,13µM*,3.7µM*,24
COc1ccc(-c2cc(C(=O)N/N=C(\C)c3cccnc3)c3cc(C)ccc3n2)cc1OC,8.2µM*,-8%,1.2µM*,-13%,-22
Cc1ccc(NC(=O)c2noc3c2CC(C(C)(C)C)CC3)cc1 (stereo not drawn),u,6%,23µM*,18%,-27
Cc1ccnn1CC(=O)N/N=C/c1cn[nH]c1-c1ccc(F)cc1,-3%,10%,-8%,13%,1
C=CCn1c(SCC(=O)N(CCOC)c2c(N)n(CC(C)C)c(=O)[nH]c2=O)nc2ccccc21,6%,9%,-3%,-1%,16
Cc1ccccc1/C=C/c1nc2ccccc2c(=O)[nH]1,16µM*,-25%,u,-22%,35
O=C(CCl)NCCNC(=O)c1cc(OCC(F)(F)F)ccc1OCC(F)(F)F,u,u,u,u,-60*
Cc1cccc(NC(=O)c2cc3c([nH]c4ccccc43)c(C)n2)c1C,6.5µM*,22%,u,16%,-1
C=CCC[C@@H](Cc1ccc(F)cc1)C(=O)OC[C@H]1CCCN1C(=O)[C@@H](CC=C)CC(=O)N[C@H](CO)Cc1ccccc1,u,-11%,u,-23%,-19
Cc1ccc(CSc2nc3ccccc3c3nc(CCn4c(C)nc5ccccc54)nn23)cc1,-13%,x,-15%,x,x
C#CCOCCOCCOCCNc1nc(N2CCN(C(=O)CCCCCCCCCCNC(=O)[C@@H](CCSC)n3cc(CCO)nn3)CC2)nc(N2CCN(C(=O)CCCCCCCCCCNC(=O)[C@H](CCCN=C(N)N)n3cc(C[C@@H](C)CC)nn3)CC2)n1,26µM*,u,u,u,-100*
CCc1cnc2c(c1SCC(=O)Nc1ccc(Cl)cc1)c(=O)n(C)c(=O)n2C,-13%,x,-5%,x,x
Cc1cccc(NC(=O)CCN2CCN(C/C=C/c3ccccc3)CC2)c1,u,-29%,21µM*,-8%,-77*
CCN(CC(=O)Nc1ccccc1C(=O)OC)S(=O)(=O)c1ccccc1,23µM*,-6%,u,0%,22
O=C(CCCCCn1c(=S)[nH]c2ccc(N3CCOCC3)cc2c1=O)NCc1ccc(Cl)cc1,u,15%,u,-11%,2
CC(C)(C)C1=CC(=Nc2ccccc2N)C=C(C(C)(C)C)C1=O,u,u,u,u,-113*
CN(C)C(CNC(=S)Nc1ccccc1Cl)c1cccnc1 (stereo not drawn),-14%,21%,-22%,12%,-17
C[C@@H]1CN([C@@H](C)CO)C(=O)CCCn2nncc2CO[C@@H]1CN(C)S(=O)(=O)c1ccc(F)cc1,1%,14%,22%,15%,12
CSc1cccc(NS(=O)(=O)c2ccc3c(c2)oc(=O)n3C)c1,23µM*,-22%,u,-2%,11

# From PubChem
